Experimental findings from PubChem BioAssay (NCATS) are described below.

The nature of assay [1]: Confirmatory screen NINDS Rhodamine qHTS for Zika virus inhibitors (AID 1347161).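 For activity change, negative = inhibition: purified Zika NS2B-NS3 protease with linked NS2B cofactor domain and Rhodamine110 peptide substrate; plate controls were no-inhibitor control for no effect and no-enzyme control for full effect.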 Note: nearly all actives have a fitted effect of over 60% in size. Note: potency is the fitted concentration of half-maximal effect. In a few lines:
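Each compound, titrated, sat 15 min with 25 nM linked protease before 1.5 microM Rhodamine110 substrate went in. Fluorescence gain over the next 15 min, in pH 8.0 Tris with Tween 20, gave Hill-fitted curves.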

Assay [2] can be described thus: Tertiary RLuc qRT-PCR qHTS assay for Zika virus inhibitors (AID 1347169). Note: nearly all actives have a fitted effect of over 55% in size. Note: potency is the fitted concentration of half-maximal effect. In a few lines:
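Inhibition of ZIKV-RLuc replication in Vero cells, read as Renilla luminescence 1-1.5 hrs after live-cell substrate addition, following 48-72 hrs infection at MOI 1-2 in presence of compound.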

Assay [3] in a line: qHTS to identify inhibitors of the type 1 interferon - major histocompatibility complex class I in skeletal muscle: primary screen against the NCATS Pharmaceutical Collection (AID 1347407).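 Note: luminescence of HiBiT knocked into endogenous HLA-B as interferon-induced MHC class I level; % is set by controls: 0 for no effect and ±100 for the full control effect.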 A digest of the protocol: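 A qHTS format is used: 8-point, 1:5 compound series with 46 uM top final concentration, applied alongside 4 ng/ml IFN-beta to HLA-B*08:01-HiBiT knock-in myoblasts. Luminescence is measured after 24 h treatment.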
A general note: Quantitative high-throughput screening tests each substance at several concentrations.

Assay [4] is described as follows: qHTS to identify inhibitors of the type 1 interferon - major histocompatibility complex class I in skeletal muscle: primary screen against the NCATS Mechanism Interrogation Plate v5.0 (MIPE) Libary (AID 1347411).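 For activity change, negative = inhibition: plate controls were vehicle for no effect and reference inhibitor for full effect.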 Note: nearly all actives have a fitted effect of over 65% in size. Note: potency is the fitted concentration of half-maximal effect. In a few lines: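 Immortalized human C25cl48 myoblasts with HiBit knocked into endogenous HLA-B*08:01 were stimulated with 4.0 ng/ml IFN-beta and exposed to compounds (11-point 1:3 titration, top 46 uM final) for 24 hrs at 37 C; HiBiT lytic luminescence measured.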

In assay [5] the target is Protein phosphatase 1D (Homo sapiens) (UniProt O15297). The assay is described as follows: Rhodamine-PBP qHTS Assay for Modulators of WT P53-Induced Phosphatase 1 (WIP1) (AID 1347425). Note: % of control where 0% means no effect. In a few lines: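 WIP1 (5 nM final) was preincubated with compound for 1 hour at room temperature. It then dephosphorylated 10 uM VEPPL-pS-QETFS peptide in Tris-HCl pH 7.5 with 30 mM MgCl2. Released Pi was detected by 10 uM Rh-PBP fluorescence (ex 525/em 598 nm) read at 1-min intervals for 11 min, as delta f1 - f0.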

Assay [6] can be described thus: Primary qHTS for inhibitors of La Crosse Virus (LACV) - induced cell death in SH-SY5Y cells (AID 1508616).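 Note: top concentration of the series differs between compounds; 0% = infected DMSO wells and 100% = uninfected DMSO wells; higher means more rescue of cells from virus-induced death.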 A digest of the protocol: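 Luminescent ATP readout (ATPLite 1step, 5 min room temperature) measured rescue from LACV-induced death after 6 days of infection at 0.01 MOI; normalized to infected DMSO wells and uninfected DMSO wells.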
In assay [7] the target is Calcium and integrin-binding protein 1 (Homo sapiens) (UniProt Q99828). The assay is described as follows: Primary qHTS for Identification of Calcium Integrin Binding Protein 1 (CIB1) Competitor (AID 1508620).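 Note: GST tagged CIB1 binding a fluorescein labelled alphaIIb integrin peptide tracer; top concentration of the series differs between compounds; % is set by controls: 0 for no effect and ±100 for the full control effect.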 In a few lines: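 Fluorescence polarization competition: CIB1-GST (1 uM final) preincubated with compound 15 min at room temperature, then FITC-labeled alphaIIb peptide (100 nM final) added for another 15 min. Polarization read at Ex 480/Em 540.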

Assay [8] has as its target Lysine-specific demethylase 5B (Homo sapiens) (UniProt Q9UGL1). The assay is described as follows: Optimization screen for KDM5B Histone Demethylases FDH coupled qHTS against the LOPAC library (AID 1347166). Note: 0% is about no effect. The settings on record: KDM5B demethylation, FDH-coupled NADH fluorescence (FDH is formaldehyde dehydrogenase); at 57.5 µM (top of the series). In a few lines:
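KDM5BDeltaAP (200nM final) preincubated 10 min with compound, then 12.5uM H3K4Me3, 25uM a-ketoglutarate, ascorbate, Fe(II), NAD+ and FDH added; 50mM HEPES pH 7.5, 0.01% Tween-20. NADH fluorescence (340/450 nm) change over 30 min, room temperature.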

A short description of assay [9]: qHTS to identify inhibitors of the type 1 interferon - major histocompatibility complex class I in skeletal muscle: primary screen against the NCATS LOPAC collection (AID 1347405).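 Note: lytic HiBiT luminescence reporting HLA-B protein level; % is set by controls: 0 for no effect and ±100 for the full control effect.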 A digest of the protocol: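 Immortalized human C25cl48 myoblasts with HiBiT knocked into endogenous HLA-B*08:01 were stimulated with 4.0 ng/ml IFN-beta and given compounds in a 7-point, 1:4.3 titration from 46 uM final; after 24 hrs, lytic HiBiT luminescence was read.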

Assay [10] is described as follows: qHTS for inhibitors of adenylyl cyclases using a fission yeast platform: a pilot screen against the NCATS LOPAC library (AID 1347410).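 Note: plate controls were DMSO vehicle for no effect and DPI positive control for full effect.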 A digest of the protocol: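 Inhibition of GNAS-stimulated AC9 activity in S. pombe was inferred from derepression of a PKA-repressed fbp1-GFP reporter, measured as cytometric fluorescence after 18 h at 30C with compounds at up to 57 µM.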

Assay [11] can be described thus: Validation qHTS assay for inhibitors of Activation Induced Cytidine Deaminase (AID): UDG Counterscreen signal (AID 1347427). Note: 0% is about no effect. A digest of the protocol:
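Counterscreen read of UDG activity (2 U/mL, 4/3x) in the FRET deamination format with AID (1 uM, 4/3x), DJC20/DJC23 substrates (250 nM, 4x), 4 h at room temperature. NaOH stop, fluorescence at 560 ex/665 em.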

The target in assay [12] is Single-stranded DNA cytosine deaminase (Homo sapiens) (UniProt Q9GZX7). The assay is described as follows: Validation qHTS assay for inhibitors of Activation Induced Cytidine Deaminase (AID): AID signal (AID 1347429). Note: % is set by controls: 0 for no effect and ±100 for the full control effect. A digest of the protocol:
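AID and UDG were combined and compounds added at final up to 114 uM, then DJC20/DJC23 FRET substrate was added for 4 hr at room temperature. NaOH was then added for 30 min before fluorescence was read at 540/590 nm.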

A short description of assay [13]: Vero cells viability qHTS for Zika virus inhibitors (AID 1347167). Note: % is set by controls: 0 for no effect and ±100 for the full control effect. A digest of the protocol:
(§1)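 Counter-screen for cytotoxicity of hits from NS2B-NS3 protease qHTS. Overnight-attached cells (2.5 x 10^5 cells/mL, DMEM/4% FBS) were dosed in titration, incubated 24 to 48 hours, then assayed by CellTiter Glo.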

Assay [14] has as its target Protein phosphatase 1D (Homo sapiens) (UniProt O15297). The assay is described as follows: RapidFire Mass Spectrometry qHTS Assay for Modulators of WT P53-Induced Phosphatase 1 (WIP1) (AID 1347424).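 Note: amount of dephosphorylated VEPPL-S-QETFS peptide product formed by WIP1; plate controls were DMSO wells for no effect and GSK830371 inhibitor control at 10 µM for full effect.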 A digest of the protocol: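 WIP1 (10 nM final) was preincubated 1 h at room temperature with compounds in Tris-HCl pH 7.5, 30 mM MgCl2, TCEP, EGTA, BSA; 2 uM VEPPL-pS-QETFS phosphopeptide was added for 5 min, quenched with formic acid, and dephosphorylated product quantified by RapidFire MS.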

A short description of assay [15]: HepG2 cells viability qHTS for Zika virus inhibitors (AID 1347168). Note: % is set by controls: 0 for no effect and ±100 for the full control effect. In a few lines:
as §1

The subject of assay [16] is Zika virus NS2B-NS3 protease (linked). The assay is described as follows: 384 well plate NINDS AMC confirmatory qHTS for Zika virus inhibitors (AID 1347163). Note: potency is the fitted concentration of half-maximal effect; nearly all actives have a fitted effect of over 50% in size. As to conditions: Recombinant NS2B-NS3 protease, Ac-VKTGKR-AMC fluorescence. A digest of the protocol:
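Linked protease 5/30/60 nM final; cpds up to 1 mM final, ~15 min preinc. Substrate Ac-VKTGKR-AMC 30 microM final. RT, dark, 25 min; FI ex 355/em 460; normalized to no-enzyme/no-inhibitor ctrls.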

The subject of assay [17] is Zika virus NS2B-NS3 protease (linked construct). The assay is described as follows: 384 well plate NINDS Rhodamine confirmatory qHTS for Zika virus inhibitors (AID 1347164). Note: potency is the fitted concentration of half-maximal effect; nearly all actives have a fitted effect of over 65% in size. As to conditions: rhodamine-110 peptide substrate fluorescence. A digest of the protocol: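 Cleavage of Ac-LKRR-Rhodamine 110 (10 microM final) by linked protease (final 5, 30 or 60 nM) was followed as fluorescence at 485/538 nm after 25 min, room temperature, dark. Compounds preincubated ~15 min.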

Values without a mark were called inactive. Inconclusive results are not listed. Calls of active or inactive are those of the source. Calls come from the whole dose curve; as a rule, active = well fitted curve in the direction sought with a large enough effect; inconclusive = small, poorly fitted or top-dose-only effect, or another doubt; inactive = no such curve, though single readings can be large; an effect the other way counts as inactive or inconclusive.

Sequence of Single-stranded DNA cytosine deaminase (Homo sapiens) (Q9GZX7 whole entry, looked up): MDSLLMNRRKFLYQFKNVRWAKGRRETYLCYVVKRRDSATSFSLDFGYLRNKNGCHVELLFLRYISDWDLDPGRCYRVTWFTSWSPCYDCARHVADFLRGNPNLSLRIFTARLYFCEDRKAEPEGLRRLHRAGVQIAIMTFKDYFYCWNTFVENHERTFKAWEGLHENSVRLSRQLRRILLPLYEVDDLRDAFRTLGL
Sequence of Protein phosphatase 1D (Homo sapiens) (O15297 whole entry, looked up): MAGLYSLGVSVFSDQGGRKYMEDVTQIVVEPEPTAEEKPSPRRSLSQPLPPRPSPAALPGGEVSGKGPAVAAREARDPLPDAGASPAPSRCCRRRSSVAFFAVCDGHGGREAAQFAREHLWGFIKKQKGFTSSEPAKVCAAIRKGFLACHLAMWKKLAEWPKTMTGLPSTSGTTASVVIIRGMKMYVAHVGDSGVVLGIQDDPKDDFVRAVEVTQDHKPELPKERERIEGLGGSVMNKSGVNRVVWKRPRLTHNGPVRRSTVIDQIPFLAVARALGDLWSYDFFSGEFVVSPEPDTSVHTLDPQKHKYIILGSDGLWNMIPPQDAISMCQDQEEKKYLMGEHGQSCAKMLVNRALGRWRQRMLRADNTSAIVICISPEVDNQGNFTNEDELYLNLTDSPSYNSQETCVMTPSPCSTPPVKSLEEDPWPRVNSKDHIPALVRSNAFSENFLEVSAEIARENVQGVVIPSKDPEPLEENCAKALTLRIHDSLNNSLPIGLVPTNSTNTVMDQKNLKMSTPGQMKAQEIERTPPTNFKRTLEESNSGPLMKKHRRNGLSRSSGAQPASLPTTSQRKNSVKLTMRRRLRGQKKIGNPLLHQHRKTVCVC
Sequence of Lysine-specific demethylase 5B (Homo sapiens) (Q9UGL1 whole entry, looked up): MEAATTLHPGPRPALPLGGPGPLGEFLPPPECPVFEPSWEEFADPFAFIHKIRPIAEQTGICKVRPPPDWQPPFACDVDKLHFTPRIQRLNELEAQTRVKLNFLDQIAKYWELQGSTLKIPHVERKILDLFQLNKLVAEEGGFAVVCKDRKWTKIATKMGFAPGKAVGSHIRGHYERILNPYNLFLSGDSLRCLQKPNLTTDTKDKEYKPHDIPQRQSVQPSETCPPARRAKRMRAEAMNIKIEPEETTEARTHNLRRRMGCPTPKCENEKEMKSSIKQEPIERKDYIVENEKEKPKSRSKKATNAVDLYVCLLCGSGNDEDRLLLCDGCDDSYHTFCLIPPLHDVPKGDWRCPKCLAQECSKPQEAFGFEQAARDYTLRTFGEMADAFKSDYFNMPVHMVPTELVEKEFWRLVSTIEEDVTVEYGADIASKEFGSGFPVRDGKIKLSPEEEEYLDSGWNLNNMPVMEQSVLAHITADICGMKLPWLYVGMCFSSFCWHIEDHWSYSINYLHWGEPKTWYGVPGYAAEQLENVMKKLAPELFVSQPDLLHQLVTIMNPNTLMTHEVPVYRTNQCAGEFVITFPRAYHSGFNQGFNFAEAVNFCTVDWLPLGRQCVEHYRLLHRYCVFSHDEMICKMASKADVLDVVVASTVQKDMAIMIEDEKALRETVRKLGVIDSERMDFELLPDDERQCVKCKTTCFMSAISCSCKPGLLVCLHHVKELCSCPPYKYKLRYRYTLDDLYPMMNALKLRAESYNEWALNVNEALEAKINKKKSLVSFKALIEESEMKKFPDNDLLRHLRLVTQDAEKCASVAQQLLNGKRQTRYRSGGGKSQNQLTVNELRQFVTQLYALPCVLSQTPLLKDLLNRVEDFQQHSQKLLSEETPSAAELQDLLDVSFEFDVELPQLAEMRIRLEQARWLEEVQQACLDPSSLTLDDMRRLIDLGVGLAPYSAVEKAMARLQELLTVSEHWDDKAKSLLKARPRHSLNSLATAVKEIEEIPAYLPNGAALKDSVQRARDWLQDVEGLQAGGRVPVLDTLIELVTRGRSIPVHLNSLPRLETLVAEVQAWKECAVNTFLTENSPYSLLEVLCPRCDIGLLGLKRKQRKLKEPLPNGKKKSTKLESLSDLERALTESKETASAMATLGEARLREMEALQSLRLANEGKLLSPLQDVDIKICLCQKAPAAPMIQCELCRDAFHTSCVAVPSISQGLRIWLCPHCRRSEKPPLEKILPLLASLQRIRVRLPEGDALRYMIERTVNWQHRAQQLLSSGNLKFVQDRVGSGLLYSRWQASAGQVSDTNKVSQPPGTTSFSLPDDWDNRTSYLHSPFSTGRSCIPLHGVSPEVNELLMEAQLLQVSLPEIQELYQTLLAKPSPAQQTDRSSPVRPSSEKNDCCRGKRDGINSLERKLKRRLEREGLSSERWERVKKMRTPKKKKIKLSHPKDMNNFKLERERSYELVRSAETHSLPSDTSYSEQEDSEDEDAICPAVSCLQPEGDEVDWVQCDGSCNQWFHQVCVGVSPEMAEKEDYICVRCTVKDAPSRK
Sequence of Calcium and integrin-binding protein 1 (Homo sapiens) (Q99828 whole entry, looked up): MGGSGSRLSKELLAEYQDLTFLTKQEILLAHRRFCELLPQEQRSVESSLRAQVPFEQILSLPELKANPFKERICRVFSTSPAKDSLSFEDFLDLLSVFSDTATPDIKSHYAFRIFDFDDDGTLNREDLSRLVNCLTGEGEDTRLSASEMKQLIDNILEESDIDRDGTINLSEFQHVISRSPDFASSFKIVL

As to `COc1ccc(-c2ccc3cc(C(=O)O)ccc3c2)cc1C12CC3CC(CC(C3)C1)C2`, the Potency entry in assay [1], in [3], in [4] and in assay [6] was “inactive” in each case. Also, the activity change, negative = inhibition in assay [2] is -1.33% [at 5.25 µM]. Moreover, the compound was classed as inactive in [5] and in assay [7].
For the compound `CCN(CC)CCn1c(=O)c(Cc2ccc(OC)cc2)nc2ccccc21`, the activity, negative = inhibition in assay [8] was -17%. Moreover, the compound was called inactive in assay [9], in [10], in assay [11], in assay [12] and in assay [7]. Also, the Potency result in [4] and in assay [6] was “inactive” each time.
Take `COc1cc(NCc2ccc3nc(N)nc(N)c3c2C)cc(OC)c1OC`: the Potency entry in assay [1], in assay [13] and in assay [6] was “inactive” in each case. The Potency in assay [4] is 26.2 µM (active). The result in assay [14] and in assay [5] was inactive.
Regarding `CCCc1nc(C)c2c(=O)[nH]c(-c3cc(S(=O)(=O)N4CCN(CC)CC4)ccc3OCC)nn12`, the Potency entry in assay [1], in assay [13], in [15], in [2], in [3] and in assay [4] was “inactive” each time. Further, the Potency result in assay [6] is “inactive”. The compound was classed as inactive in [14], in assay [5] and in assay [7].
`CC(C)NCC(O)c1ccc(NS(C)(=O)=O)cc1` (configuration not stated): in assay [8], the activity, negative = inhibition is -4.54%. Besides, the compound was called inactive in assay [9], in [10], in assay [11], in assay [12] and in assay [7]. Besides, the Potency entry in assay [4] and in assay [6] was “inactive” throughout.
As to `CNNCc1ccc(C(=O)NC(C)C)cc1`, the Potency result in [3], in assay [4] and in [6] was “inactive” in each case. In addition, the compound was classed as inactive in assay [14] and in assay [5].
Take `NC(N)=NC(N)=NCCc1ccccc1`: the Potency entry in assay [3], in assay [4] and in assay [6] was “inactive” each time. In addition, the call in assay [14] and in assay [5] was inactive.
On to `Nc1nc(N)c2nc(CNc3ccc(C(=O)NC(CCC(=O)O)C(=O)O)cc3)cnc2n1` (configuration not stated), for which, in assay [1], the Potency is 55.3 µM (active). In addition, the activity, negative = inhibition in assay [8] was -994% (active). Besides, the Potency entry in assay [13], in [15], in assay [2], in assay [4] and in [6] was “inactive” each time. Besides, the outcome in assay [9], in assay [10], in assay [11] and in assay [12] was inactive.
As for `O=C(O)c1cn(C2CC2)c2cc(N3CCNCC3)c(F)cc2c1=O`, the Potency entry in [13], in [15], in [2] and in assay [6] was “inactive” throughout. The call in [14] and in [5] was inactive.
With `NC(=O)c1ccc2[nH]ccc2c1`, the activity, negative = inhibition in assay [8] is -16.4%. For the same compound, the call in [9], in assay [10], in assay [11], in [12] and in [7] was inactive. For the same compound, the Potency entry in assay [4] and in assay [6] was “inactive” each time.
For the compound `COC(=O)Nc1nc2ccc(C(=O)c3ccccc3)cc2[nH]1`, the results for the Potency in assay [16], in assay [17] and in assay [2] were 126 µM (active), 178 µM (active) and 0.829 µM (active), respectively. The Potency result in [13] and in assay [15] was “inactive” throughout. Moreover, the compound was classed as inactive in assay [14] and in assay [5].
In the case of `NS(=O)(=O)c1cc2c(cc1Cl)NC(C(Cl)Cl)NS2(=O)=O` (configuration not stated), the Potency result in assay [3], in assay [4] and in assay [6] was “inactive” in each case. Also, the outcome in assay [14], in assay [5] and in assay [7] was inactive.
